Laboratory results as given in ChEMBL document CHEMBL1157539, “Thousands of chemical starting points for antimalarial lead identification” (Nature, 2010).

test system: Plasmodium falciparum; assay: GSK_TCMDC: Inhibition of Plasmodium falciparum 3D7 in whole red blood cells, using parasite LDH activity as an index of growth. Test compounds present at 2uM; type: functional

Inhibition, 94%:
Cc1cc(OCC2CCN(c3ccc(C(=O)NC4CC4)cn3)CC2)ccc1F, O=CO.O=S1(=O)NCc2ccc(Nc3nccc(Nc4ccc5c(cnn5Cc5ccccc5)c4)n3)cc21, Cc1cnn(-c2cccc(C(=O)NC3CCC(CCN4CCc5ccc(C#N)cc5CC4)CC3)c2)c1.Cl (stereo not given)

Inhibition, 90%:
O=C(NC1CCN(CCC[C@]2(c3ccc(Cl)c(Cl)c3)CCCN(C(=O)c3ccccc3)C2)CC1)c1ccc(F)cc1, CC(C)[C@H](NC(=O)NC1CCC(CCN2C3CCC2CC(OC(=O)C(CO)c2ccccc2)C3)CC1)C(O)(c1ccccc1)c1ccccc1 (stereo not given in full), COc1ccc(Cn2c(Nc3cccc(C(F)(F)F)c3)nc3cc(C(=O)NCCCN(C)C)ccc32)cc1Cl

Inhibition, 86%:
COc1cccc(N(CCCN2C(=O)c3cccc4cccc(c34)C2=O)C(=O)c2ccccc2C)c1

Inhibition, 95%:
O=C(Nc1ccc(C(=O)N2CCN(CCN3CCN(c4cccc(C(F)(F)F)c4)CC3)CC2)cc1)c1ccc(OC(F)(F)F)cc1, CC(C)C[C@@H](NC(=O)NC1CCC(CCN2C3CCC2CC(OC(=O)C(CO)c2ccccc2)C3)CC1)C(O)(c1ccccc1)c1ccccc1 (stereo not given in full), CC(C)C[C@H](NC(=O)c1cc(-c2ccc(C(C)(C)C)cc2)no1)C(=O)O.CC(C)C[C@H](NC(=O)c1conc1-c1ccc(C(C)(C)C)cc1)C(=O)O, O=C1C(c2ccccc2)=C(Nc2ccc([N+](=O)[O-])cc2)c2ccccc21

Inhibition, 97%:
N#Cc1c(N2CCCCCC2)nc(N)c2c(N)nc3c(c12)CC(=O)N3c1ccc(F)cc1

Inhibition, 99%:
O=C(Nc1cccnc1)c1cn(-c2ccccc2)nc1-c1cccs1, CCN(CC)CC(O)c1cc(-c2ccc(OC)cc2)nc2cc(Cl)ccc12.Cl (stereo not given), CCc1cn2c3c(cc(C(=O)N[C@@H](Cc4ccccc4)[C@H](O)CNCc4ccc(C)cc4)cc13)N(C)S(=O)(=O)CC2.O=CO, O=C(/C=C/c1ccc(Cl)c(Cl)c1)NCCCCCCN1CCN(C(=O)Nc2ccc(Cl)c(C(F)(F)F)c2)CC1

Inhibition, 98%:
O=C(C=Cc1ccc(Cl)c(Cl)c1)NCCCCCN1CCCC(CCCNC(=O)/C=C/c2ccccc2)C1 (stereo not given), Nc1nc(Nc2cccc(Cl)c2)ncc1C(=O)NCc1ccncc1, Cc1c(C)c2c(c(C)c1O)CC[C@@](C)(C(=O)N1CCC(CCN3CCC(c4c[nH]c5ccccc45)CC3)CC1)O2, CCNc1cc(C(=O)N[C@@H](Cc2ccccc2)[C@H](O)CNC2CCC(C(C)(C)C)CC2)cc(N2CCCC2=O)c1 (stereo not given in full)

Inhibition, 83%:
CN(Cc1ccc(C#N)cc1)C1CCN(c2cc(NC(=O)c3cccc(F)c3)ccn2)CC1.O=C(O)C(F)(F)F

Inhibition, 96%:
CS(=O)(=O)CCOCc1ccc(-c2ccc3ncnc(Nc4ccc(OCc5cccc(F)c5)c(Cl)c4)c3c2)o1, Cc1cccc(CCNC(=O)c2cc(Br)cc(N3CCN(c4ccncc4)CC3)c2)c1.O=C(O)C(F)(F)F

Inhibition, 100%:
CCN(CC)CC(O)c1cc(-c2ccc(C)cc2)nc2c(C)cc(C)cc12.Cl (stereo not given), Fc1ccc(Nc2ccnc3cc(-c4ccc(CN5CCOCC5)o4)ccc23)c(Cl)c1, CN1CCc2cc(NS(=O)(=O)c3ccc(-c4ccc(Cl)cc4)cc3)c(OCCCN3CCCCC3)cc2CC1.Cl, N#Cc1ccc(N[C@@H](CC2CCCCC2)C(=O)Nc2ccc(-c3ccccc3)cc2)c2ccccc12.O=C(O)C(F)(F)F, COc1ccc(CN2CCC(CNC(C)c3cccc4ccccc34)CC2)cc1.O=C(O)C(F)(F)F (stereo not given), O=C(NC1CCN(c2ccnc3cc(Cl)ccc23)C1)c1ccc(C(F)(F)F)cc1.O=C(O)C(F)(F)F (stereo not given), COc1ccc2nccc(N3CCCN(CCNCc4ccc5c(n4)NC(=O)CS5)CC3)c2n1.Cl, CN1CCN(c2nsc3ccc(-c4ccc(NC(=O)Nc5ccccc5)cc4)cc23)CC1.O=C(O)C(F)(F)F, Cc1cccn2c(=O)c3cc(C(=O)NCCN4CCOCC4)c(=N)n(CCc4ccccc4)c3nc12, CS(=O)(=O)CCNCc1cccc(-c2cc3c(Nc4ccc5c(cnn5Cc5ccccc5)c4)ncnc3s2)c1.O=C(O)C(F)(F)F, Cc1ccc2[nH]c(-c3ccc(C=CC(=O)NC4CCN(Cc5ccccc5)CC4)cc3)nc2c1, CC(=O)N(Cc1ccc(CC(C)NCCc2cccc(Cl)c2)cc1)Cc1ccc(CC(C)NCCc2cccc(Cl)c2)cc1 (stereo not given), Cn1c(NC2CCN(CC3CCN(C(=O)/C=C/c4ccc(Cl)c(Cl)c4)CC3)CC2)nc2ccccc21

Inhibition, 88%:
COCCNC(=O)c1ccc(OC2CCN(Cc3ccc(F)c(F)c3)CC2)c(Cl)c1

Inhibition, 89%:
COCn1ncc2cc(-c3cccc(NC(=O)c4csc(NC(C)=O)n4)c3)ccc21

Inhibition, 92%:
COc1ccc2nccc([C@@H](O)CN3CCC(NC(=O)Cc4cc5ccccc5s4)CC3)c2c1, Cc1cc(N(C)CCN(C)C)nc(Nc2ccc(Cl)cc2)n1
